Experimental data reported in PubChem BioAssay (EPA / NIEHS).
Records with an inconclusive call do not appear. Active and inactive are the calls of the source. How the source made its calls, unless noted: active means hit-call score of the fitted dose curve at least 0.9, where 1 is the maximum; inactive means score below 0.9.

What was measured:
[1] = molecular target: Retinoic acid receptor RXR-alpha (Homo sapiens) (UniProt P19793); experiment: TOX21_TR_RXR_BLA_Agonist_Followup_ratio: Tox21 Thyroid Hormone Receptor beta Retinoid X Receptor alpha (RXRa) Agonism Beta-lactamase (BLA) Follow-Up Assay, Ratio (AID 2283968; active means hit-call score of the fitted dose curve at least 0.9, where 1 is the maximum)
How it was run: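 RXRa-UAS-bla HEK293T cells (GAL4 beta-lactamase reporter) were treated with compounds at 11 concentrations in triplicate for 16 h at 37C/5% CO2, then loaded with CCF4-AM substrate for 2 h at room temperature; activity is the 460:530 nm ratio versus DMSO baseline.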

[2] = TOX21_TR_RXR_BLA_Agonist_Followup_viability: Viability Assessment in the Tox21 Thyroid Hormone Receptor beta Retinoid X Receptor alpha (RXRa) Agonism Beta-lactamase (BLA) Follow-Up Assay (AID 2283970; active means hit-call score of the fitted dose curve at least 0.9, where 1 is the maximum)
How it was run: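 RXRa-UAS-bla HEK293T cells seeded at 2,500/well in phenol red-free DMEM with 2% charcoal-stripped FBS, exposed to compound 16h at 37C/5% CO2 in qHTS. Viability read by CellTiter-Glo ATP luminescence; bidirectional fitting against DMSO baseline, signal loss indicating cytotoxicity.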

[3] = molecular target: THRB (gene 7068) (UniProt P10828); experiment: TOX21_TRB_COA_Antagonist_Followup_ratio: Tox21 Thyroid Hormone Receptor beta Antagonism through Coactivator Recruitment Follow-Up Assay, Ratio (AID 2283967; active means hit-call score of the fitted dose curve at least 0.9, where 1 is the maximum)
Excerpt: TOX21_TRb_COA_Antagonist_Followup is a secondary assay for specificity for the TOX21_TR_GH3_LUC_Agonist assay. The LanthaScreen TR-FRET TR coactivator assay kits were used to determine TR activity in a cell-free functional assay. A time-resolved fluorescence resonance energy transfer (TR-FRET) signal was indicative of coactivator (SRC-2) recruitment.TOX21_TRB_COA_Antagonist_Followup_ratio is assay component calculated in the TOX21_TRB_COA_Antagonist_Followup assay. The TR-FRET ratio of acceptor emission (ch2) to donor emission (ch1) is indicative of the resonance energy transfer to the fluorescein tag on the coactivator peptide following recruitment to the receptor.Data from the assay component TOX21_TRB_COA_Antagonist_Followup_ratio was analyzed into 1 assay endpoint. This assay endpoint, TOX21_TRB_COA_Antagonist_Followup_ratio, was analyzed in the positive analysis fitting direction relative to DMSO as the negative control and baseline of activity. Using a type of inducible reporter, loss-of-signal activity can be used to understand changes in the reporter gene as they relate to the gene THRB. Furthermore, this assay endpoint can be referred to as a primary readout, because this assay has produced multiple assay endpoints and this ratio serves a reporter gene function to understand target activity. […]

[4] = molecular target: Retinoic acid receptor RXR-alpha (Homo sapiens) (UniProt P19793); experiment: TOX21_TR_RXR_BLA_Antagonist_Followup_ratio: Tox21 Thyroid Hormone Receptor beta Retinoid X Receptor alpha (RXRa) Antagonism Beta-lactamase (BLA) Follow-Up Assay, Ratio (AID 2283972; active means hit-call score of the fitted dose curve at least 0.9, where 1 is the maximum)
How it was run: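 Beta-lactamase reporter readout as cleaved/uncleaved substrate ratio (460:530 nm) after 2 h substrate loading at room temperature. GAL4-RXRa bla HEK293T cells were exposed 16 h at 37C to 11-point compound series; loss of signal scored against DMSO baseline.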

[5] = TOX21_TR_RXR_BLA_Antagonist_Followup_viability: Viability Assessment in the Tox21 Thyroid Hormone Receptor beta Retinoid X Receptor alpha (RXRa) Antagonism Beta-lactamase (BLA) Follow-Up Assay (AID 2283979; active means hit-call score of the fitted dose curve at least 0.9, where 1 is the maximum)
How it was run: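 RXRa-UAS-bla HEK293T cells seeded 2,500/well in phenol red-free DMEM with 2% charcoal-stripped FBS, attached 5 h, then exposed to compounds at 11 concentrations in triplicate for 16 h at 37C/5% CO2. Viability read by CellTiter-Glo ATP luminescence; bidirectional fit versus DMSO.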

[6] = CCTE_Harrill_HTTr_Viability_DMEM_6hr: (Pilot) CCTE's 6-hour Cell Viability Assessment for the High-Throughput Transcriptomics (HTTr) Platform, in MCF-7 cells cultured in DMEM + 10% fetal bovine serum, Harrill Lab (AID 2283973)
How it was run: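 MCF-7 cells in DMEM + 10% FBS, eight-point dilution series, 6 h exposure. Membrane integrity by propidium iodide exclusion with high-content imaging; bidirectional fit versus DMSO.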

[7] = CCTE_Harrill_HTTr_Viability_DMEM_12hr: (Pilot) CCTE's 12-hour Cell Viability Assessment for the High-Throughput Transcriptomics (HTTr) Platform, in MCF-7 cells cultured in DMEM + 10% fetal bovine serum, Harrill Lab (AID 2283974)
Excerpt: This is a cell-based assay that evaluates cell viability using high content imaging to evaluate membrane integrity using propidium iodide dye exclusion in a 384 well format.One of seven assay components measured from the CCTE_Harrill_HTTr_Viability assay. This was part of a pilot experiment. This is a cell-based assay that evaluates cell viability in MCF-7 cells cultured in DMEM + 10% fetal bovine serum. High content imaging is used to evaluate membrane integrity using propidium iodide dye exclusion. Measurements are taken at 12 hours after chemical dosing in 384-well format.The assay component endpoint CCTE_Harrill_HTTr_Viability_DMEM_12hr was analyzed with bidirectional fitting relation to DMSO as the negative control and baseline of activity. Using a type of viability reporter to understand changes in cytotoxicity, gain-of-signal activity can be used to evaluate membrane integrity using propidium iodide dye exclusion. To generalize the intended target to other relatable targets, this assay endpoint is annotated to cell cycle, where the subfamily is cytotoxicity.
Chemicals were tested in MCF7 cells in an eight point dilution series with a twelve hour exposure duration.

[8] = CCTE_Harrill_HTTr_Viability_DMEM_24hr: (Pilot) CCTE's 24-hour Cell Viability Assessment for the High-Throughput Transcriptomics (HTTr) Platform, in MCF-7 cells cultured in DMEM + 10% fetal bovine serum, Harrill Lab (AID 2283975)
How it was run: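 MCF-7 cells in DMEM with 10% FBS exposed for 24 hours to an eight-point dilution series. Membrane integrity by propidium iodide exclusion with high content imaging; bidirectional fit against DMSO.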

[9] = CCTE_Harrill_HTTr_Viability_PRF_DMEM_6hr: (Pilot) CCTE's 6-hour Cell Viability Assessment for the High-Throughput Transcriptomics (HTTr) Platform, in MCF-7 cells cultured phenol red-free DMEM + 10% charcoal-stripped fetal bovine serum, Harrill Lab (AID 2283976)
How it was run: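 MCF-7 cells in phenol red-free DMEM with 10% charcoal-stripped FBS exposed 6 hours to an eight-point dilution series. Propidium iodide exclusion imaged; curves fitted bidirectionally against DMSO.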

[10] = CCTE_Harrill_HTTr_Viability_PRF_DMEM_12hr: (Pilot) CCTE's 12-hour Cell Viability Assessment for the High-Throughput Transcriptomics (HTTr) Platform, in MCF-7 cells cultured in phenol red-free DMEM + 10% charcoal-stripped fetal bovine serum, Harrill Lab (AID 2283977)
How it was run: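 MCF-7 cells in phenol red-free DMEM with 10% charcoal-stripped FBS exposed 12 hours to an eight-point dilution series. Viability assessed by high-content imaging of propidium iodide exclusion; bidirectional fit versus DMSO.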

Measured: outcome

THRB (gene 7068), sequence (P10828 whole entry, looked up): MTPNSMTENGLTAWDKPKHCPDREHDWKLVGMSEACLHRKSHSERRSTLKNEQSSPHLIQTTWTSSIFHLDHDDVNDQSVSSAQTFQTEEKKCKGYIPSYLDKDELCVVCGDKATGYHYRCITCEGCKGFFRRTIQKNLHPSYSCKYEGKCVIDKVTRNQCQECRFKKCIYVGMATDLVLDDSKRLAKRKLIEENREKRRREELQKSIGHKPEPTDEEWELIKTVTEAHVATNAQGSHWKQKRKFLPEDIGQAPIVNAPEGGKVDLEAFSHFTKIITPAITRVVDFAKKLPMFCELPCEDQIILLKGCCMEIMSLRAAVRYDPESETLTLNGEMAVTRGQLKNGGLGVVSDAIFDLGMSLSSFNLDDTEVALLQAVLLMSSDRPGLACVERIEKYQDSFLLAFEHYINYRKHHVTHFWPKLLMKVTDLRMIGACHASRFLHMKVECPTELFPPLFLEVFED
Retinoic acid receptor RXR-alpha (Homo sapiens), sequence (P19793 whole entry, looked up, the tested form may be a part): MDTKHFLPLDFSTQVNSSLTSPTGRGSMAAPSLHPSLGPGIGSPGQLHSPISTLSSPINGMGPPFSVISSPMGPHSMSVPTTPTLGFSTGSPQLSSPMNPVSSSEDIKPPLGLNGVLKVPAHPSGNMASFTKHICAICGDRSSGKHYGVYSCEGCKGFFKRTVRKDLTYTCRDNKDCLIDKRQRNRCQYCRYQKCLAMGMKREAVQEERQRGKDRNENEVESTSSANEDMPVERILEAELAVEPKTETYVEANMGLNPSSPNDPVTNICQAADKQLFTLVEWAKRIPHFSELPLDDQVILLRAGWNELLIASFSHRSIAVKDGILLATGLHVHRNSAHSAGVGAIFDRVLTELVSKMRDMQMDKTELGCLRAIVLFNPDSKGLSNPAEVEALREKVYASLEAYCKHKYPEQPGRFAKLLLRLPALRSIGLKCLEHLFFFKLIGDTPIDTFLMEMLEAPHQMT

Cc1cc(O)ccc1Cl
inactive: [1] | [2]

CO/C=C(/C(=O)OC)c1ccccc1COc1cccc(C(F)(F)F)n1
inactive: [3] | [4] | [5]

CC(C)(c1ccccc1)c1ccc(O)cc1
inactive: [6] | [7] | [8] | [9] | [10]

C[C@]12CCC(=O)C=C1CC[C@@H]1[C@@H]2CC[C@@]2(C)[C@H]1CC[C@]2(C)O
inactive: [3] | [5]

CCC(C)(c1ccc(O)cc1)c1ccc(O)cc1
inactive: [6] | [7] | [8] | [9] | [10]
